ST2 inh – inhibitors of human ST2 (IL1RL1) binding to IL-33 | Q01638 | hit rate 2.3% among 78,000 | inhibition, % for hits at 17 µM | AlphaLISA ST2-Fc/biotin-IL-33 interaction, 1 h | AID 1259354; in the data active means inhibition above about 30%
Target sequence (Q01638 whole entry, looked up): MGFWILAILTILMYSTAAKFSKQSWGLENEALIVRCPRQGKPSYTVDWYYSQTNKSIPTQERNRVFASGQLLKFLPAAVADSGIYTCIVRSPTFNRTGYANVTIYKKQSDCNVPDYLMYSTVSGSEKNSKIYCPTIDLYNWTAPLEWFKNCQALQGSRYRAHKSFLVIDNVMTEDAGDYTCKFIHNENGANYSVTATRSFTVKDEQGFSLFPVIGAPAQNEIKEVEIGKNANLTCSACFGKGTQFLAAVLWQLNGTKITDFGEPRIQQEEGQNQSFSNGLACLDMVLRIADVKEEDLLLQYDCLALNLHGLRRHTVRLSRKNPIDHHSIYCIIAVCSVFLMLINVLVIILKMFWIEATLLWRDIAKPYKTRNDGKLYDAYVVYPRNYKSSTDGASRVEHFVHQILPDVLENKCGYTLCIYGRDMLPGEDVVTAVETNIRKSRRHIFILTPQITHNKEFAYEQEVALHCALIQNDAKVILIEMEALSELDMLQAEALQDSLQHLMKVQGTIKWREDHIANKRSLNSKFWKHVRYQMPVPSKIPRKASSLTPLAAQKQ
Of the large screens only hits and unclear results are named; the others gave an inactive call; ! = a repeat was not active. Shown is part of a subset that was picked to be rich in hits.

CC(C)c1n[nH]c2c1CN(C(=O)c1cccc(C#CC(C)(C)O)c1)CC2	none
Cc1ccc(/C=C/NC(=O)c2ccco2)cc1C	ST2 inh 31%
CCC1Oc2ccccc2N(CC(=O)NCCCN2CC(C)CC(C)C2)C1=O (stereo not drawn)	none
O=S(=O)(N=S(N1CCCCC1)N1CCCCC1)c1ccccc1	none
COc1ccc(NC(=O)Cc2ccccc2[N+](=O)[O-])cc1OC	none
COc1ccc(C2CCN(Cc3ccc(Sc4nncn4C)o3)c3ccccc3S2)cc1C (stereo not drawn)	ST2 inh 31%
Cc1ccc(/C=c2\sc3nnc(-c4ccccc4Cl)n3c2=O)o1	ST2 inh 37%
COc1cc([N+](=O)[O-])cc(C=Nc2cccc(-c3nc4c(C)cccc4o3)c2)c1O	none
CCSc1nnc(NC(=O)CSc2nc3c(c(=O)n2-c2ccc(C)cc2)SCC3)s1	none
CCSC1=N/C(=C\c2ccc3c(c2)OCO3)C(=O)S1	ST2 inh 55%
COc1ccc(OCc2nc(C#N)c(N3CCC(C(N)=O)CC3)o2)cc1	none
COc1cccc(N(C(C)=O)C2=C(NC3CCCCC3)C(=O)c3ccccc3C2=O)c1	ST2 inh 38.0%
Cc1ccc(C(=O)Nc2ccc(NC(=O)CC3CNCCO3)cc2)o1 (stereo not drawn)	none
COc1ccccc1Cc1noc(/C=C/c2ccccc2Cl)n1	none
CSc1nc2c(c(=O)[nH]1)C(c1ccc(C)cc1)C1=C(CCCC1=O)N2 (stereo not drawn)	none
Brc1ccc(-c2noc(COc3ccccc3)n2)cc1	none
O=C(CCN1C(=O)c2ccccc2C1=O)N1CCCCCC1	none
COc1cc([N+](=O)[O-])ccc1NC(=O)c1ccc2c(c1)C(=O)N(CC(C)C)C2=O	none
OCCn1c(-c2ccc(Cl)c(Cl)c2)csc1=Nc1ccccc1	ST2 inh 48.0%
CCOC(=O)c1c(NC(=O)c2ccco2)sc(C(C)=O)c1C	none
O=C(O)CCC(=O)N[C@H]1CCN2C(=O)c3cc(-c4ccccc4)ccc3NC(=O)[C@H]12	none
CCN(CC)CCNC(=O)CN1C(=O)/C(=C\c2ccc(Cl)cc2)Sc2ccccc21	ST2 inh 33%
CCc1ccc(S(=O)(=O)NCC(=O)O)cc1	none
COc1ccc(CNS(=O)(=O)c2ccc3c(c2)CCN3C(=O)C2CC2)cc1	none
O=C(NC1CCCCCC1)c1ccccc1[N+](=O)[O-]	none
COc1cccc(OC)c1C(=O)Nc1cccc(Cl)c1	none
COc1ccc(S(=O)(=O)N2CCN(S(=O)(=O)c3ccc(C)cc3)CC2)cc1	none
Cc1ccc(CNS(=O)(=O)c2cc(Br)cc3c2N(C(=O)C2CC2)CC3)cc1	none
COc1ccc(CNCc2ccc(Br)cc2)cc1	none
CC(C)C(=O)Nc1cccc(OCc2cc(=O)n3cc(Cl)ccc3n2)c1	none
COC(=O)c1cn([C@H]2CO[C@H]3[C@@H]2OC[C@@H]3NCCCc2ccccc2)nn1	none
COc1ccc(C(=O)NC[C@H]2O[C@@H](CO)[C@@H](O)[C@H]2N2CCN(c3ccccn3)CC2)cc1	none
COc1ccc(-c2nc3s/c(=C\c4ccc(OC)c(OC)c4)c(=O)n3n2)cc1	ST2 inh 38.0%
O=C1OC(c2ccc(Oc3ccccc3)cc2)=C/C1=C\c1ccco1	ST2 inh 54%
CC(C)NC(=O)c1cc(-c2ccc(Cl)c(Cl)c2)on1	none
CC(C)CN1CC(C(=O)N2CCCN(S(C)(=O)=O)CC2)CC1=O (stereo not drawn)	none
COc1ccc(CNc2c([N+](=O)[O-])c(=O)oc3ccccc23)cc1	none
O=C1CSC(c2cccc(Cl)c2Cl)N1C1CCCCC1 (stereo not drawn)	none
COCCCNC(=O)CN1C(=O)/C(=C\c2ccc(C(F)(F)F)cc2)Sc2ccccc21	none
Cc1[nH]nc2c1C(C1CCCCC1)C(C#N)=C(N)O2 (stereo not drawn)	none
Cc1cccc(NS(=O)(=O)C[C@@]23CC[C@H](CC2=O)C3(C)C)c1	none
CCOc1ccc(/C=C2\N=C(c3ccccc3OC)OC2=O)cc1OCC	ST2 inh 34%
O=[N+]([O-])c1ccc(CN2C[C@H](O)C[C@H]2c2nc(-c3ccc(C(F)(F)F)cc3)no2)cc1	none
N/C(=C\C(=O)c1ccccc1O)C(Cl)(Cl)Cl	none
Cc1ccc(S(=O)(=O)Nc2ccccc2-c2ccccc2)cc1	none
COc1ccc(CN2CCCN(C)CC2)cc1Br	none
O=C(NC1CCCCC1)C(c1ccccc1)c1ccccc1	none
Cc1cc(C(=O)N2CCC3(CN(C)C(=O)O3)C2)c2c(C)nn(C)c2n1 (stereo not drawn)	none
O=C(O)c1cccc(NC(=O)c2cccc(Br)c2)c1	none
O=C(Nc1ccc([N+](=O)[O-])cc1)c1cc2ccccc2o1	none
CC(C)c1ccc(Nc2c(-c3ccsc3)nc3cnccn23)cc1	none
COC(=O)CNc1c(-c2ccccc2)nc2cnccn12	none
Cc1ccc(N=c2oc3ccc(Br)cc3cc2C(N)=O)cc1	none
CC(=O)N1/C(=C/c2ccncc2)C(=O)c2ccccc21	ST2 inh 39%
O=C1c2ccccc2-c2n[nH]c3cccc1c23	none
O=c1cc(CN2C[C@@H]3C4CCC(CC4)[C@@H]3C2)[nH]c(=O)[nH]1	none
CC(=O)c1ccc(N2CN=c3s/c(=C\c4ccc(I)o4)c(=O)n3C2)cc1	none
CCOC(=O)CN1N=C(c2ccccc2)CCC1=O	none
CC(=O)c1ccc(NC(=O)c2cc3cc(Br)ccc3oc2=O)cc1	ST2 inh 39%
COc1ccc(CC(=O)NCC2CCCN(Cc3cc4ccccc4o3)C2)cc1 (stereo not drawn)	none
Cc1cc(C)cc(N(CC(=O)N2CCN(Cc3ccccc3)CC2)S(C)(=O)=O)c1	none
O=C1C=C(c2ccccc2)C[C@H](c2cccs2)[C@H]1n1nnc([N+](=O)[O-])n1	ST2 inh 33%
O=C(CCCn1c(=O)c2sccc2n(Cc2ccccc2F)c1=O)NCc1ccco1	none
Cc1c(Cl)c(C(F)(F)F)nn1CC(=O)N1CCN(C(=O)c2ccccc2)CC1	none
Cc1cc(C)c(N2CCC(=O)N2)c(C)c1	ST2 inh 33%
O=C(CSc1nnc2c(n1)[nH]c1ccccc12)c1ccc(Cl)cc1	ST2 inh 32%
CCOc1ccc(/C=C2\N=C(c3ccccc3Cl)OC2=O)cc1	none
Fc1cccc2c1NC(c1ccc(Br)cc1)C1CC=CC21 (stereo not drawn)	ST2 inh 42.0%
c1ccc(N2CCN(Cc3ccco3)CC2)cc1	none
CCOc1ccc(NC(=O)c2cc(OC)cc(OC)c2)c([N+](=O)[O-])c1	none
Cc1cc(OCC(=O)NCc2cccnc2)cc(C)c1Br	none
Cc1cccc(C2=N/C(=C\c3cccc([N+](=O)[O-])c3)C(=O)O2)c1	none
CCSc1nnc2c(n1)OC(c1c(OC)cc(OC)cc1OC)Nc1ccccc1-2 (stereo not drawn)	none
COc1ccc(NC(=O)CCC2CCN(C(=O)CSC)CC2)c(OC)c1	none
Cc1ccccc1SCC(=O)NC(C)c1cnn(C)c1 (stereo not drawn)	none
NC(=O)c1cccn1Cc1cccc(Cl)c1	none
c1ccc(N=c2scc(-c3ccccc3)n2CCN2CCOCC2)cc1	none
COc1ccc(C(=O)Nc2ccc(-c3nc4cc(C)ccc4o3)c(O)c2)cc1Cl	ST2 inh 30%
COc1ccc(CNC(=O)CCC2CCCN(C(=O)/C=C/c3ccccn3)C2)c(OC)c1 (stereo not drawn)	none
CC(C(=O)NC1CCCC1)N(c1ccccc1)S(C)(=O)=O (stereo not drawn)	none

Screening results: PubChem, Paczesny and Yang Labs, IUPUI and University of Michigan
